Many of the other results were omitted from the sample, so hits are more common in it than they were.
Dicer processing: inhibitors of Dicer pre-microRNA processing, primary screen, biochemical, cat-ELCCA, chemiluminescence; Endoribonuclease Dicer (Homo sapiens), Q9UPY3; cat-ELCCA pre-miR-21 Dicer processing; stronger effect = higher value; z-score at 25 µM; 47,000 tested, 6% active; AID 1347074, 2019; in the data active = z-score above about 3, passing the limit was not always enough;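 note: plate controls were vehicle for no effect and no enzyme for full effect; higher signal means more uncleaved substrate so more Dicer inhibition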
* = called active by the depositor.

SMILES | Dicer processing
COc1cc(C2C(C#N)=C(N)Oc3c2ccc2ccccc32)cc(Br)c1O (centres undefined) | 3.3*
Cn1nc(C(C)(C)C)cc1NC(=O)Nc1cccc2ccccc12 | 1.4
O=C1c2cccc3c(Sc4ccccc4)ccc(c23)C(=O)N1Cc1ccccc1 | 5.2*
Cc1cc(C)c2c(n1)sc1c(N3CCN(c4ccccc4)CC3)ncnc12 | 1.4
COC(=O)c1ccc(Cn2nc(C)c([N+](=O)[O-])c2C)o1 | 1.1
Nc1ccc(-c2nc3ccccc3o2)cc1Cl | 1.5
O=C(CSc1nccc(-c2cccs2)n1)N1CCc2c([nH]c3ccccc23)C1C(F)(F)F (centres undefined) | 3.3*
O=C1N(CN2CCCCCC2)c2ccccc2C12OCCO2 | 0.34
CCOC(=O)c1ccc(-n2sc3c(c2=S)-c2ccccc2NC3(C)C)cc1 | 0.62
C=CCC(C)(NC1CCCCC1)c1ccccc1 (centres undefined) | -0.58
CCOC(=O)c1c(NC(=O)Nc2ccc(Cl)cc2)sc2c1CCC(C)C2 (centres undefined) | -0.15
Clc1nc(NCc2ccco2)nc(N2CCC(Cc3ccccc3)CC2)n1 | 1.4
NC(=O)CSc1nnc2n(Cc3ccccc3)c(=O)c3c(n12)-c1ccccc1CC31CCCCC1 | 3
O=c1[nH]c(/C=C\c2ccco2)c([N+](=O)[O-])c(=O)[nH]1 | -0.49
Cc1ccccc1S(=O)(=O)Nc1ccc2oc3c(c2c1)CCCC3 | 3.9*
CCOC(=O)c1sc2sc(C(=O)OCC)c(C)c2c1C | 8.1
COc1ccc(OC)c(C2NC(=O)c3c(sc4c3CCCC4)N2)c1 (centres undefined) | 0.09
COC(=O)c1cnc(NNS(=O)(=O)c2ccc(C)cc2)nc1C(F)(F)F | 0.59
COc1cc(/C=N/NC(=O)c2sc(=S)n(C)c2N)ccc1O | 3.8*
Oc1ccccc1-c1nc(-c2ccccc2)no1 | 0.04
Cc1ccc(S(=O)(=O)Nc2cccc3ccccc23)cc1 | 2.9
CCCc1cc(=O)[nH]c(SCC(=O)Nc2nc3ccc(OC)cc3s2)n1 | 1.7
COc1cc(S(=O)(=O)N2CCC(C)CC2)ccc1Cl | -0.36
Cc1nn(C)c2ncc3c(=O)n(Cc4ccc(Cl)cc4)n(C)c3c12 | -0.09
Cc1cccc(C)c1OCCn1cncn1 | 3.3*
SMILES | Dicer processing
Cc1ccc2oc(-c3ccccc3)cc(=O)c2c1 | 4.7*
C=CCOC(=O)C1=C(C)NC2=C(C(=O)CC(C)(C)C2)C1c1cccc(OC)c1 (centres undefined) | -0.33
CC(=O)OCCNc1cc(Cl)c2noc3c2c1C(=O)c1ccccc1-3 | 3.2*
CSc1scc(-c2cc(Cl)cc(Cl)c2)c1C#N | -0.74
O=C(Nc1ccc(O)cc1)c1c(O)c2ccccc2[nH]c1=O | -1.2
Cc1cc(=S)nc(-c2ccccn2)[nH]1 | 6.9*
CCOC(=O)C1CCCN(C(=O)Cn2cnc3c2c(=O)n(C)c(=O)n3C)C1 (centres undefined) | 7.2*
Cc1cc(NS(=O)(=O)N2CCCCC2)no1 | -0.07
COC(=O)C1=C(C)NC2=C(C(=O)CC(C)(C)C2)C1c1ccc(OCc2ccccc2)c(OC)c1 (centres undefined) | -0.7
CCN(CCC#N)C(=O)c1c(-c2c(Cl)cccc2Cl)noc1C | 1.3
Cc1ccc(C2C=C(c3ccc(Cl)cc3)Nc3nc(NS(C)(=O)=O)nn32)cc1 (centres undefined) | 2.5
O=S(=O)(Nc1n[nH]c2cccc(Cl)c12)c1ccc(Cl)cc1 | -0.27
Cc1nc(N2C(=O)c3oc4ccccc4c(=O)c3C2c2cccs2)sc1C (centres undefined) | -0.08
Cc1c(C)c(C)c(S(=O)(=O)Oc2cc(Cl)cc(Cl)c2)c(C)c1C | -0.02
CC(C)Cc1ccc(C(=O)/C=C/N(C)C)cc1 | 0.54
COC(=O)C1=C(C)NC2=C(C(=O)CCC2)C1c1cn[nH]c1 (centres undefined) | 0.23
COc1ccc2c(c1)C(C)=CC(C)(C)N2C(=O)Nc1ccc(Cl)cc1 | 1.2
CCOC(=O)c1c(NC(=O)C(C)Oc2ccc(OC)cc2)sc2c1CCC(C)C2 (centres undefined) | 2.7
O=C(CC1(O)C(=O)Nc2ccc(Cl)cc21)c1cccc2ccccc12 (centres undefined) | 0.59
O=C(CC1(O)C(=O)Nc2ccccc21)c1ccco1 (centres undefined) | 1.4
Cc1c(C(=O)CN2CCN(c3ccc(C(F)(F)F)cn3)CC2)sc2ccc(Cl)cc12 | 1
N#Cc1ccc(NS(=O)(=O)c2ccc3ccccc3c2)cc1 | 1.7
CC(=O)Nc1cc2cc(N)ccc2oc1=O | -0.61
CN1CCOc2ccc(S(=O)(=O)NC3CCCCNC3=O)cc21 (centres undefined) | 0.49
CC(C)(C)NC(=S)NC1CCN(Cc2ccccc2)CC1 | 0.92
SMILES | Dicer processing
CC(C)(C)C(=O)/C(C#N)=C/Nc1cccc2nsnc12 | -3.3
CSC(=NCc1c(N)cccc1F)NC#N | 0.48
CSc1nnc2c(n1)OC(c1c(F)cccc1Cl)N(C(C)=O)c1ccccc1-2 (centres undefined) | 1
CC1=Nc2ccc(C)cc2C1(C)C | -0.12
Cc1cc(Nc2ccc(Cl)c(C(=O)O)c2)n2ncnc2n1 | 1.9
CC(C)(C)OC(=O)/C(C#N)=C/c1ccc([N+](=O)[O-])cc1 | 8.3
Cc1oc(C(C)(C)C)cc1-c1cc(NC(=O)c2ccccc2)n[nH]1 | -0.51
COc1ccc(-c2cnn3c(N)c(C#N)cnc23)cc1OC | 2.8
CCCCC1(CNc2ccc(C)c([N+](=O)[O-])c2)C(=O)N(c2ccccc2)N(c2ccccc2)C1=O | 2.2
Cc1cc2oc(-c3ccccc3C(=O)O)cc(=O)c2cc1C | -0.1
CCCCCCNC(=O)NCCCC(=O)O | -0.94
CCc1ccc(S(=O)(=O)Nc2ccc3oc(=O)sc3c2)cc1 | 7.9*
CC(C)(C)NC(=S)Nc1cc(Cl)ccc1Cl | 1.6
CC1(C)CC(=O)C2=C(C1)N1C(=C(C#N)C2c2ccc3c(c2)OCO3)N=C(N)c2ccccc21 (centres undefined) | 0.12
CC(C)(C)NC(=O)c1nn2c(c1Cl)NC(c1ccco1)CC2C(F)(F)F (centres undefined) | 3.2*
CCOC(=O)c1c(N)oc2c(-c3ccc(CC)cc3)c3c(C(=O)OCC)c(N)oc3cc12 | 0.57
Ic1ccc(I)s1 | 0.2
COC(=O)COc1ccc2c(=O)c(Oc3ccccc3Br)c(C(F)(F)F)oc2c1 | 3.5*
O=C1CCC(=O)N1CNc1cc(C(F)(F)F)cc(C(F)(F)F)c1 | 3.9*
C=CCNC(=S)NNC(=O)c1sc2nnc(-c3ccccc3)c(-c3ccccc3)c2c1N | 16
Cc1ccc(Cn2c(NCCN(C)C)nc3c2c(=O)[nH]c(=O)n3C)cc1 | -1.4
Cc1cc(C)c(C)c(S(=O)(=O)Nc2ccc3oc(=O)sc3c2)c1C | 4.3*
Cc1nc(C)c(-c2csc(Nc3cccc(O)c3)n2)s1 | -1.1
Cc1noc(-c2ccc(C(F)(F)F)cc2)c1C(=O)NN | -0.24
c1ccc(Nc2nnc(-c3cccc4ccccc34)o2)cc1 | 0.59
